MsrA inhibitor – bovine MsrA enzyme inhibitors, primary screen, biochemical, absorbance, HTS; Methionine sulfoxide reductase A (Bos taurus); purified bovine MsrA, absorbance read-out; inhibition, % at 15.5 µM; hit rate 0.75% among 360,000; in the data active = inhibition above about 4.5%
NadD block – inhibitors of S. aureus NadD, primary screen, biochemical, colorimetric, uHTS | purified NadD enzyme, colorimetric absorbance read-out | Nicotinate-nucleotide adenylyltransferase NadD (Staphylococcus aureus N315) | inhibition, % at 20 µM | hit rate 0.78% among 360,000; in the data active = inhibition above about 26%
DAGLB inh – DAGLB lipase inhibitors, primary screen, biochemical, fluorescence, HTS | AID 504411, 2011 | inhibition, % at 5.17 µM | HEK293T DAGLB membrane lysate, EnzChek fluorogenic substrate | hit rate 0.059% among 340,000; in the data active = inhibition above about 34%
bovine MsrA act – bovine MsrA enzyme activators, primary screen, biochemical, absorbance, HTS; Methionine sulfoxide reductase A (Bos taurus); purified bovine MsrA, absorbance read-out; activation, % at 10.6 µM; hit rate 0.3% among 360,000; in the data active = activation above about 7.5%
rCAG binder – binders of r(CAG) RNA repeats, primary screen, biochemical, fluorescence; r(CAG) RNA repeat, TO-PRO-1 dye displacement fluorescence; hit rate 1.3% among 370,000; inhibition, % at 3 µM; AID 651821, 2012;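 active = inhibition above the plate cutoff, the mean of all test compounds on that plate plus 3 SD, cut at about 35% in these data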;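 note: higher means more dye released from RNA so lower well fluorescence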
DSG3 Ab inh – inhibitors of pemphigus antibody binding to DSG3, primary screen, biochemical, bead-based, flow cytometry, scFv-GFP; binding (percent of control), % at 10 µM; hit rate 0.48% among 310,000; DSG3-coupled beads, scFv-anti-DSG3-GFP binding; active compounds read low; Desmoglein-3 (Homo sapiens), P32926;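 active = binding more than 3 SD below its plate's average and above zero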;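 note: hits lower antibody fragment binding to DSG3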
rCAG binder conf – small molecules binding CAG repeat RNA – biochemical, fluorescence, confirmation; shares compounds with rCAG binder; r(CAG) RNA repeat, TO-PRO-1 dye displacement fluorescence; inhibition, % at 3 µM; hit rate 70% among 4,300; AID 652065, 2013;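 active = inhibition above a per-plate cutoff, the mean inhibition of sample wells plus 3 SD, cut at about 35% in these data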;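 note: loss of TO-PRO-1 fluorescence as compound displaces dye from 1x1 AA loop RNA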
dCAG dye counter – displacement of TO-PRO-1 from CAG DNA duplex, counter-screen for rCAG RNA repeat binder project, biochemical, fluorescence, TO-PRO-1 dye, d(CAG) DNA oligo; hit rate 94% among 4,300; AID 652068, 2013; shares compounds with rCAG binder; inhibition, % at 3 µM; d(CAG) DNA oligo TO-PRO-1 dye displacement;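 active = inhibition above its plate's cutoff, the mean test-well inhibition plus 3 SD, cut at about 4.8% in these data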;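 note: hits displace the dye from DNA and so lower well fluorescence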
DNA CAG DR – inhibitors of DNA CAG/GTC TO-PRO-1 complex, dose response, counter-screen for rCAG RNA repeat binder project, biochemical, fluorescence, TO-PRO-1 dye; shares compounds with rCAG binder; DNA CAG/GTC duplex TO-PRO-1 dye displacement fluorescence; IC50, µM; hit rate 20% among 250; AID 686960, 2013; in the data active = IC50 below about 10 µM
A number is an active result; – = inactive; · = not tested or not shown. Most compounds without a hit are left out; they make up all but 3.2% or so of the library.

SMILES	MsrA inhibitor	NadD block	DAGLB inh	bovine MsrA act	rCAG binder	DSG3 Ab inh	rCAG binder conf	dCAG dye counter	others
Nc1ncnc2c(C3OC(CO)C(O)C3O)scc12 (stereo unspecified)	–	–	–	–	–	–	·	·
C/C(CC(=O)N1CCN(C=O)CC1)=N\NC(=O)c1cc2ccccc2cc1O	–	–	–	–	53	–	–	9.2
C=C1[C@@H]2CC[C@H]3[C@]4(C)[C@@H](O)CC[C@@](C)(C(=O)OC)[C@H]4C[C@H](O)[C@]3(C2)[C@H]1O	·	·	·	·	–	·	·	·
CCCn1nc(C(=O)Nc2cc(S(=O)(=O)Nc3ccc(OC)cc3)ccc2O)c2ccccc2c1=O	–	–	–	–	62	–	54	19
COCCCNC(=O)c1cc2cc(Br)ccc2oc1=O	–	–	–	–	–	–	·	·
CCOc1ccc(S(=O)(=O)Nc2ccccc2C(=O)N/N=C/c2c(OC)ccc3ccccc23)cc1	–	–	–	–	62	–	42	19
C/C(=N\NC(=O)c1cc2ccccc2cc1O)c1cc2ccccc2o1	–	49	–	–	50	–	40	15
CCC(CC)C(C(=O)NCc1ccccc1)N1CCN(c2cccc(C)c2C)CC1 (stereo unspecified)	–	·	·	·	–	·	·	·
NC1=NC(=O)/C(=C\c2ccco2)S1	–	–	–	–	36.9	–	–	5.7
CCCCC[C@@H]1C=C(C(=O)O)[C@H](c2ccc(Br)cc2)N1S(=O)(=O)c1ccc(C)cc1	–	–	–	–	80	–	69	31
CC(C)c1ccc(NC(=O)C2CCCCC2C(=O)O)cc1 (stereo unspecified)	–	–	–	–	–	–	·	·
CC1C/C=C/C=C/C=C/C=C/C(O[C@@H]2O[C@H](C)[C@@H](O)[C@H](N)[C@@H]2O)CC2OC(O)(CC(O)CC3OC3/C=C/C(=O)O1)CC(O)C2C(=O)O (stereo partly specified)	–	·	·	·	–	·	·	·
CC1(C(=O)NS(=O)(=O)c2ccc(F)cc2F)CCN1C(=O)Cc1ccc(-c2ccccc2)cc1 (stereo unspecified)	–	–	·	–	58.5	·	44.3	10.7
O=C(Nc1ccc(S(=O)(=O)Nc2ncccn2)cc1)c1ccccc1NS(=O)(=O)c1ccc(F)cc1	–	–	–	–	60	–	–	6.5
COc1cc([C@@H]2CC=C(C(=O)O)[C@H](c3ccccc3)N2S(=O)(=O)c2ccc(C)cc2)cc(OC)c1OC	–	–	–	–	–	–	·	·
CN(C)c1ccc(/C=C2\CCC/C(=C\c3ccccc3)C2=O)cc1	–	–	–	–	–	–	·	·
CCOc1ccc2nc(NC(=O)CSc3nc(-c4ccccc4)c(C#N)c(=O)[nH]3)sc2c1	–	–	–	–	83	–	88	69
COc1ccc(CCNc2ccc(C(CC(N)=O)NC(=O)c3cc(OC)ccc3OC)cc2[N+](=O)[O-])cc1 (stereo unspecified)	–	–	–	–	–	–	·	·
CCOc1cc(/C=C2\C(=N)N3N=C(S(C)(=O)=O)SC3=NC2=O)ccc1OCCOc1cccc(OC)c1	–	31	–	–	49	–	92	73
Cc1cc(OCC(=O)NC(Cc2ccc(Cl)cc2)C(=O)O)c2c(C)c(C)c(=O)oc2c1 (stereo unspecified)	–	–	–	–	45	·	42	9.4
O=C(NCCCN1CCOCC1)c1ccccc1NS(=O)(=O)c1cc([N+](=O)[O-])ccc1Cl	–	–	–	–	–	–	·	·
COc1cccc(NC(=O)CN(C)C(=O)c2cccnc2Nc2cccc(C(F)(F)F)c2)c1	·	–	–	–	·	·	·	·
N#CC1=C(N)n2c(s/c(=C\c3ccco3)c2=O)=C(C#N)C1c1ccco1 (stereo unspecified)	–	50	–	–	54	–	38	18	DNA CAG DR=–
Oc1ccc2ccccc2c1C=Nn1c(-c2n[nH]c3c2CCC3)n[nH]c1=S	·	·	·	·	71.5	·	60.2	22.0
O=C1CC(=O)N(C2CCCCC2)C(=O)N1c1ccccc1S(=O)(=O)Oc1ccccc1	–	–	·	–	59	·	–	8.0
SMILES	MsrA inhibitor	NadD block	DAGLB inh	bovine MsrA act	rCAG binder	DSG3 Ab inh	rCAG binder conf	dCAG dye counter	others
Cc1cccc(NC(=S)NNC(=O)c2cc3c(s2)CCC(C)C3)c1C (stereo unspecified)	–	–	–	–	37.3	–	34.9	11.8
CC(C)Oc1cccc(-c2n[nH]c(=S)n2N=Cc2cccc([N+](=O)[O-])c2)c1	·	·	·	·	51.3	·	57.0	17.3
CC1(C(=O)NS(=O)(=O)c2cccs2)CCN1C(=O)C1(c2ccc(Cl)cc2)CC1 (stereo unspecified)	–	–	·	–	–	·	·	·
O=C(Nc1cccc(C(=O)O)c1)/C(=C\c1ccc2c(c1)OCO2)NC(=O)c1ccc(Br)o1	–	–	–	–	–	–	·	·
CCOc1ccc(NC(=O)c2ccccc2NS(=O)(=O)c2ccc(F)cc2)c([N+](=O)[O-])c1	–	–	–	–	72	–	73	36
CCOC(=O)C1=CCN(S(=O)(=O)c2ccccc2Cl)C1c1ccccc1 (stereo unspecified)	–	–	·	–	–	·	·	·
COc1ccc(S(=O)(=O)c2c(C)c(NS(=O)(=O)c3ccccc3)cc(C)c2O)cc1	–	–	–	–	–	–	·	·
c1ccc(Cn2c(SCC3CCC3)nnc2-c2cccnc2)cc1	·	·	·	·	–	·	·	·
Cc1ccc(/C=C2\SC(=S)N(CC3CCCO3)C2=O)o1 (stereo unspecified)	–	–	–	–	46.5	·	40.1	15.3
C=CCCC1CN(CCCC)S(=O)(=O)c2c(F)cccc2O1 (stereo unspecified)	–	–	–	–	–	–	·	·
Cc1ccc(S(=O)(=O)NCCC(=O)NCCc2ccc(S(N)(=O)=O)cc2)cc1C	–	–	–	–	–	–	·	·
COc1cc(CCc2ccccc2)c(C(=O)O)c(O)c1C/C=C(/C)CCC=C(C)C	–	–	–	–	93	–	82	47
